Experimental findings from PubChem BioAssay (NCATS) are described below.

A number with no mark means an inactive call. The source made the active and inactive calls. Calls come from the whole dose curve; as a rule, active = well fitted inhibition curve with a large enough effect; inconclusive = small, poorly fitted or top-dose-only effect; inactive = flat fitted curve, though single readings scatter.

The assay addresses Luciferin 4-monooxygenase (Photinus pyralis) (UniProt P08659). Briefly: Primary firefly luciferase (FLuc) qHTS assay for identification of artifact compounds. (AID 1845220).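 For activity change, negative = inhibition: plate controls were DMSO vehicle for no effect and no enzyme for full effect.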 Note: nearly all actives have a fitted effect of over 60% in size. Conditions: purified firefly luciferase, luminescence, 5 min; series mostly up to 54.1 µM; activity change, negative = inhibition: at the top concentration. The procedure, abridged: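 qHTS, 15 min compound preincubation with substrate (10 uM luciferin, 10 uM ATP) at RT, then 10 nM FLuc; 5 min; luminescence; % inhibition vs no-enzyme/DMSO controls, 4-parameter Hill fit.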
Regarding `CO[C@@H]1[C@H](O)[C@@H](O[C@@H]2C[C@H]3CC[C@@H]4C(CC[C@]5(C)[C@@H](C6=CC(=O)OC6)CC[C@]45O)[C@@]3(C)[C@H](O)C2)O[C@H](C)[C@@H]1O[C@@H]1O[C@H](CO)[C@@H](O)[C@H](O)[C@H]1O` (some centres undefined), the “activity change, negative = inhibition” value is 3.75% [at 25.7 µM]. Consider `C=C(C)[C@H]1O[C@H]2CC[C@@]3(C)[C@@](O)(CC[C@H]4[C@@H]5OC(C)(C)[C@H]6C[C@@H]7C(=C)Cc8c(Cl)cc9[nH]c(c5c9c8[C@@]76O)[C@@]43C)[C@]23O[C@@H]3[C@H]1O`, for which the “outcome” value is “inactive [at 25.7 µM]”. Regarding `CC(C)(C)c1cc(C(C)(C)C)c2c(c1)C(O)(C(F)(F)F)C(=O)O2` (centres undefined), the call was inactive. On the same count and under the same terms, as for `CCCN1CCO[C@H]2c3cc(O)ccc3OC[C@@H]21`, the entry is “inactive”. Consider `COC(=O)C1(C)CCC(O)C2(C)c3c(O)cc(C(C)C)cc3C(O)C(OC(C)=O)C12` (centres undefined), for which the “activity change, negative = inhibition” value was 1.65% [at 25.7 µM]. Consider `CCN1C[C@]2(OC(=O)c3ccccc3NC(C)=O)CC[C@H](OC)[C@@]34[C@@H]2C[C@@H]([C@@H]13)[C@@]1(O)C[C@H](OC)[C@H]2C[C@@H]4[C@]1(O)[C@H]2OC`, for which the call was inactive. Still for that read-out and setting: as for `CCN1C[C@]2(COC(=O)c3ccccc3N3C(=O)C[C@H](C)C3=O)CC[C@H](OC)[C@@]34[C@@H]5C[C@H]6[C@H](OC)[C@@H]5[C@](O)(C[C@@H]6OC)[C@](O)([C@@H](OC)[C@H]23)[C@@H]14`, the entry is “inactive”; as for `C=C[C@H]1[C@H](O[C@@H]2O[C@H](CO)[C@@H](O)[C@H](O)[C@H]2O)OC=C2C(=O)OCC[C@H]21`, “inactive”. Still for that read-out and setting: as for `COC1CC(OC2CCC3(C)C(=CCC4C3CCC3(C)C(C(C)OC5OC(COC6OC(CO)C(O)C(O)C6O)C(O)C(O)C5O)CCC43O)C2)OC(C)C1OC1OC(C)C(O)C(OC)C1O` (centres undefined), the entry is “inactive [at 11.6 µM]”.
